Hits are enriched below; roughly 1.4% of the tested compounds scored in any of these assays.
BJeLR viability: MLPCN primary cell-based screen for lethality selective to Ras in HRASV12 cells; BJeLR (HRASV12) viability, CellTiter-Glo ATP luminescence, 48 h; inhibition, % (test concentration not listed); hit rate 0.17% among 300,000; AID 1554, 2009; in the data active = inhibition above about 50%
Mtb hypoxia inh: PubChem AID 1159583; fluorescence inhibition, % (test concentration not listed); M. tuberculosis hypoxia-regulated fluorescent reporter, fluorescence; hit rate 0.1% among 300,000; in the data active = fluorescence inhibition mostly above about 23%, no sharp cut-off; inactive = mostly below about 17%
PrP UTR inh: inhibition of PrP 5' UTR reporter expression | cell-based PrP 5' UTR mRNA reporter, plate reader | inhibition, % (concentration not given with the values) | hit rate 0.35% among 340,000 | AID 488862, 2010; in the data active = inhibition above about 52%; note: 0 = median of the neutral control wells
3CLpro inhibitor: SARS-CoV 3CLpro protease inhibitors, primary screen, biochemical, quenched FRET; AID 1706, 2009; hit rate 0.14% among 290,000; recombinant SARS-CoV 3CLpro, quenched FRET peptide cleavage; Replicase polyprotein 1ab (Severe acute respiratory syndrome coronavirus), P0C6X7; inhibition, % at 6 µM; in the data active = inhibition above about 12%
RecA splice inh: Mtb RecA intein splicing inhibitors, primary screen, biochemical, fluorescence, HTS. Protein RecA (Mycobacterium tuberculosis (strain ATCC 25618 / H37Rv)), P9WHJ3. cell-free RecA intein splicing. inhibition, % (concentration not given with the values). hit rate 0.75% among 290,000; in the data active = inhibition above about 30%;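 note: 0% = vehicle wells and 100% = reference inhibitor control wells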
Target sequence (P9WHJ3 whole entry, looked up, canonical isoform): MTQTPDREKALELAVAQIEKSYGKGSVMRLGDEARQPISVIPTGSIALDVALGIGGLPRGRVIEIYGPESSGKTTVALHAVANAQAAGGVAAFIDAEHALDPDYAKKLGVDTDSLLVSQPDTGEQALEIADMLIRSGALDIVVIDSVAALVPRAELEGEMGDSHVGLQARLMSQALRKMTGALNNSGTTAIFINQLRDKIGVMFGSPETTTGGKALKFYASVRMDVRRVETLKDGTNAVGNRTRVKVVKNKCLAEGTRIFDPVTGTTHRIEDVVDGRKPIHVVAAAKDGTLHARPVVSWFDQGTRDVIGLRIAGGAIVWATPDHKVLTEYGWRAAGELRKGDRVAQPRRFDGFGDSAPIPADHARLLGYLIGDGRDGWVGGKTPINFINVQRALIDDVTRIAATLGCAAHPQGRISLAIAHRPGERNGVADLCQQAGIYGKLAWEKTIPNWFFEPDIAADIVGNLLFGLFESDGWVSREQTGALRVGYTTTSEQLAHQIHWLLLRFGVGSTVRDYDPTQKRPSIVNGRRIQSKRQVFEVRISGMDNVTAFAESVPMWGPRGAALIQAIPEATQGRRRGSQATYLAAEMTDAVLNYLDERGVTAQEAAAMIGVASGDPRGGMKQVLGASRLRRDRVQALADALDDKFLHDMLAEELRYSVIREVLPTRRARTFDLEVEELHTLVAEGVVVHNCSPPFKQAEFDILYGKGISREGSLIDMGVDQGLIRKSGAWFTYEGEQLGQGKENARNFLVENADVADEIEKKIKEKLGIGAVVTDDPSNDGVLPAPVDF
PrPC TRFRET: inhibitors of human cell surface prion protein PrPC, primary screen, cell-based, TR-FRET; Major prion protein (Homo sapiens), P04156; TR-FRET read-out; inhibition, % at 13.8 µM; hit rate 0.43% among 370,000; AID 720596, 2013; in the data active = inhibition above about 24%; note: 0% = median of the test wells and 100% = reference compound wells
Active calls of the source: *.

Results for CCCCCCCCCCCCCCCC[n+]1ccc(/C=N/O)cc1 ?
PrP UTR inh: 3; 3CLpro inhibitor: 10; PrPC TRFRET: 31*

How did C#CCOCCOCCOCCNc1nc(OC)nc(N2CCN(C(=O)C(CCCCN)n3cc(C(N)CO)nn3)CC2)n1 (stereo not given) do in these assays?
Mtb hypoxia inh: 6

Results for COC(=O)C1=C(c2cc3ccccc3o2)CC2CCC1N2C(=O)NCCCOC(C)C (stereo not given) ?
Mtb hypoxia inh: 5

How did COc1cccc(N(C(=O)Cn2nnc3ccccc32)C(C(=O)NCc2ccco2)c2cccnc2)c1 (stereo not given) do in these assays?
BJeLR viability: 4; PrP UTR inh: -17; 3CLpro inhibitor: 1; RecA splice inh: 5; PrPC TRFRET: 5

How did Cc1ccc2[nH]c(-c3cccc(F)c3)cc(=O)c2c1 do in these assays?
BJeLR viability: 33; Mtb hypoxia inh: 4; PrP UTR inh: 60*; 3CLpro inhibitor: 1; RecA splice inh: 0; PrPC TRFRET: 1

Results for COC(=O)c1sc2ncn(CC(=O)NCCc3ccc(OC)c(OC)c3)c(=O)c2c1C ?
BJeLR viability: -10; Mtb hypoxia inh: 3; PrP UTR inh: 21; 3CLpro inhibitor: -1; RecA splice inh: 1; PrPC TRFRET: 3

How did Cc1ccccc1N(Cc1cc(=O)[nH]c2ccccc12)C(=O)CCl do in these assays?
BJeLR viability: 12; PrP UTR inh: -1; 3CLpro inhibitor: 8; RecA splice inh: 48*; PrPC TRFRET: -1

How did COc1cc([C@@H]2c3cc4c(cc3[C@@H](O[C@@H]3O[C@@H]5CO[C@@H](C)O[C@H]5[C@H](O)[C@H]3O)[C@H]3COC(=O)[C@H]23)OCO4)cc(OC)c1O do in these assays?
BJeLR viability: 11; PrP UTR inh: -3; RecA splice inh: 3; PrPC TRFRET: -4

What do the screens show for `O=C(O)c1ccccc1C(=O)Nc1ccccc1NC(=O)c1ccccc1C(=O)O`?
BJeLR viability: 0; Mtb hypoxia inh: 11; PrPC TRFRET: -5

Results for Cc1ccccc1NC(=S)N=Nc1c(O)n(C)c2ccc(S(=O)(=O)N3CCOCC3)cc12 ?
BJeLR viability: -3; Mtb hypoxia inh: 6; PrP UTR inh: 4; 3CLpro inhibitor: -4; RecA splice inh: 41*; PrPC TRFRET: -13

What do the screens show for `Cc1ccc(N=Nc2ccc(O)c(C=NNC(=O)c3ccc(N)cc3)c2)cc1C`?
Mtb hypoxia inh: 7

What do the screens show for `COCCCN1C(=O)C(=O)C(=C(O)c2ccc(OC)cc2)C1c1cccc(OC)c1` (stereo not given)?
Mtb hypoxia inh: 9

How did Cc1nnc(SCSc2nnc(C)s2)s1 do in these assays?
BJeLR viability: 1; Mtb hypoxia inh: 4; PrP UTR inh: -23; 3CLpro inhibitor: -1; RecA splice inh: -4; PrPC TRFRET: -2

How did COc1cc(/C=C(\C#N)C(=O)Nc2ccc3c(c2)OCCO3)ccc1O do in these assays?
BJeLR viability: 10; PrP UTR inh: -21; 3CLpro inhibitor: -2; RecA splice inh: 32*; PrPC TRFRET: 6

Results for NC(=O)c1ccc(-c2noc(-c3cccc(Cl)c3)n2)cc1 ?
PrP UTR inh: -48; PrPC TRFRET: 1

How did O=C(COc1ccc(Cl)cc1)Nc1ccc(C(=O)NCc2cccnc2)cc1 do in these assays?
BJeLR viability: 87*; Mtb hypoxia inh: 3; PrP UTR inh: -13; 3CLpro inhibitor: 0; RecA splice inh: 0

What do the screens show for `COc1cc(OC)cc(C(=O)NNC(=O)c2ccccn2)c1`?
BJeLR viability: 11; Mtb hypoxia inh: -5; PrP UTR inh: -67; 3CLpro inhibitor: 1; RecA splice inh: 3; PrPC TRFRET: 25*

What do the screens show for `O=C(Cn1c(=O)cnc2ccccc21)Nc1cccc(S(=O)(=O)N2CCOCC2)c1`?
Mtb hypoxia inh: 28*; PrP UTR inh: 7; PrPC TRFRET: -21

What do the screens show for `COc1ccccc1N1CCN(N=Cc2sccc2C)CC1`?
Mtb hypoxia inh: 16

What do the screens show for `C=C(C)[C@@H]1CC=C(CN2CCN(Cc3ccccc3)CC2)CC1`?
BJeLR viability: -1; Mtb hypoxia inh: 35*; PrP UTR inh: -23; 3CLpro inhibitor: -5; RecA splice inh: 1; PrPC TRFRET: 4

Results for COc1ccc(OC)c2sc(N(CCCN(C)C)C(=O)c3ccc(S(=O)(=O)N4CCc5ccccc5C4)cc3)nc12 ?
BJeLR viability: 89*; RecA splice inh: 1

How did CCOc1cc(C2C(C#N)=C(N)Oc3n[nH]c(-c4ccncc4)c32)cc([N+](=O)[O-])c1O (stereo not given) do in these assays?
BJeLR viability: -3; Mtb hypoxia inh: 6; PrP UTR inh: -25; 3CLpro inhibitor: 2; RecA splice inh: 12; PrPC TRFRET: -14

Results for Cc1ccc(Cn2ccc(=O)c(OCc3c(Cl)cccc3Cl)c2C)cc1 ?
BJeLR viability: 0; Mtb hypoxia inh: 68*; PrP UTR inh: -14; 3CLpro inhibitor: -2; RecA splice inh: 10; PrPC TRFRET: 17

How did O=C(CCl)Nc1sccc1C(=O)c1ccccc1 do in these assays?
BJeLR viability: 17; PrP UTR inh: 2; RecA splice inh: 57*; PrPC TRFRET: -2

How did Cc1oc2c(c1C(=O)c1ccccc1)C(=O)C(=O)c1ccccc1-2 do in these assays?
BJeLR viability: 13; PrP UTR inh: -60; 3CLpro inhibitor: -1; RecA splice inh: 12; PrPC TRFRET: -5

How did COc1ccc(-c2nnc3ccc(SCC(=O)Nc4nccs4)nn23)cc1OC do in these assays?
BJeLR viability: -16; Mtb hypoxia inh: -2; PrP UTR inh: -5; 3CLpro inhibitor: 2; RecA splice inh: 0; PrPC TRFRET: -6

What do the screens show for `CC(C)c1ccc2c(c1)CCC1C(C)(CN)CCCC21C` (stereo not given)?
BJeLR viability: 107*; PrP UTR inh: -21; 3CLpro inhibitor: 2; RecA splice inh: 12; PrPC TRFRET: -3

Results for Cc1ccc(C)c(NC(=S)/C(=C(\[O-])c2ccc(OC(F)F)cc2)[n+]2ccccc2)c1 ?
BJeLR viability: 13; Mtb hypoxia inh: 3; PrP UTR inh: -15; 3CLpro inhibitor: 0; RecA splice inh: 33*; PrPC TRFRET: -4

Results for COc1cc(/C=C/[N+](=O)[O-])ccc1O ?
BJeLR viability: 72*; PrP UTR inh: -2; 3CLpro inhibitor: -3; RecA splice inh: -1; PrPC TRFRET: -5

What do the screens show for `COc1ccc(/C=C/C(=O)c2ccc([N+](=O)[O-])o2)cc1OC`?
BJeLR viability: 70*; RecA splice inh: -25; PrPC TRFRET: -6

How did Cn1c(=O)cc(OCCCC(=O)NCc2cccnc2)c2ccccc21 do in these assays?
BJeLR viability: -3; Mtb hypoxia inh: -4; PrP UTR inh: -8; 3CLpro inhibitor: 1; RecA splice inh: 1; PrPC TRFRET: -1

Results for CN(C)CC(CCC(CN(C)C)C(O)(c1ccccc1)c1ccccc1)C(O)(c1ccccc1)c1ccccc1 (stereo not given) ?
BJeLR viability: 83*; Mtb hypoxia inh: 20; 3CLpro inhibitor: 0; RecA splice inh: 2; PrPC TRFRET: -16

How did Cc1cc(O)c(C(C)C)cc1N=Cc1cc([N+](=O)[O-])ccc1O do in these assays?
BJeLR viability: -5; Mtb hypoxia inh: 1; PrP UTR inh: -13; 3CLpro inhibitor: -3; RecA splice inh: -2; PrPC TRFRET: 2
